Compounds with a hit are over-represented: about 5.3% of the library has one in this group of screens.
Mot1-301 SUMO: blocks SUMOylation pathway, rescuing yeast Mot1-301 growth. S. cerevisiae Mot1-301 growth rescue, ATP luminescence, 38.5C; percent above DMSO median, 100 means doubled. growth rescue, % at 18.8 µM. 320,000 tested, 1% active;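 active = every valid replicate shows activation above 250% relative to neutral control wells; inactive = the rest, any valid replicate at or below 250%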
HIF activator: HIF pathway transcriptional activation. AID 1910. activation, % at 7.5 µM (by protocol). 300,000 tested, 0.32% active. U2OS HRE-luciferase reporter, luminescence; normalized: DMSO 0%, desferrioxamine 100%;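 active = mean activation of at least 10% of the iron chelator positive control signal, with at least half of replicates also reaching 10%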
PfM18AAP inh: blocks P. falciparum M18 aspartyl aminopeptidase. recombinant PfM18AAP, H-Glu-NHMec fluorogenic cleavage. 290,000 tested, 1.2% active. inhibition, % at 7.35 µM;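 active = inhibition above the campaign mean inhibition over all tested compounds plus 3 SD, cut at about 28% in these data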
ALR H2O2 inh: blocks human ALR sulfhydryl oxidase activity. inhibition, % (concentration not given with the values). 290,000 tested, 3.8% active. purified ALR, DTT oxidation, H2O2 HRP-luminol luminescence. P55789;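 active = mean replicate inhibition above about 79%, with every replicate also reaching it, limit read from the data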
Target sequence (P55789 whole entry, looked up): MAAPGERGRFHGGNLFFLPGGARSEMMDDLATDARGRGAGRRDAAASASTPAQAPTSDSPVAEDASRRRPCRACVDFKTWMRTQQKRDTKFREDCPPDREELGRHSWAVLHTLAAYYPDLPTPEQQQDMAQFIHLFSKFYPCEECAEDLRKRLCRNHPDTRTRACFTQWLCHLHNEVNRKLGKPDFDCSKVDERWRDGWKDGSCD
Yeast Mot1 SUMO: inhibits SUMO pathway, affecting Mot1-301 yeast growth | shares compounds with Mot1-301 SUMO | S. cerevisiae Mot1-301 galactose growth, ATP luminescence, 24 h; -100 = growth of slx-deleted rescue strain | growth activity, percent, % at 42 µM | 2,300 tested, under 10 active | AID 493004;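 active = Signal drops as the depositor expects, and the fitted half-maximal dose is no more than ten times the top valid tested dose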;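 note: more negative values mean stronger growth rescue toward the control strain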
Hits are given with their value; n = inactive; x = no result shown; + = active, no number.

SMILES | Mot1-301 SUMO | HIF activator | PfM18AAP inh | ALR H2O2 inh | Yeast Mot1 SUMO
CCOc1ccc(NC(=S)NNC(=O)CC(C)O)cc1 (stereo not given) | n | n | n | n | x
COc1ccc(-n2c(=S)[nH]c3cc(C(=O)N4CCN(c5ccccc5)CC4)ccc3c2=O)cc1 | n | n | n | n | x
CC(NC(=O)OCc1ccccc1)C(=O)N1CC(O)CC1C(=O)O (stereo not given) | 450.5 | n | n | x | n
O=C(Nc1nccs1)c1ccc(S(=O)(=O)c2ccccc2)cc1 | 694.9 | n | n | n | n
CCCCn1c(N)c(N(CCOC)C(=O)c2ccc(Cl)c(S(=O)(=O)N3CCCCC3)c2)c(=O)[nH]c1=O | 697.6 | n | x | n | n
COc1ccc(Cl)cc1NC(=O)CSc1nc(Nc2ccccc2)nc(N2CCOCC2)n1 | n | n | n | n | x
CC(C)[C@@H](CSc1ccccc1)N1CCN(Cc2ccccc2)CCC1=O | n | n | n | x | x
O=C(NS(=O)(=O)Oc1ccccc1F)OC[C@@H]1CCCN2CCCCC12 (stereo not given in full) | n | n | n | x | x
COc1ccc2c(c1)c1ncnc(N3CCN(Cc4ccc5c(c4)OCO5)CC3)c1n2C | x | x | n | x | x
COc1ccc(Cl)cc1NC(=O)C1CCCN(c2cc(C)nc3ncnn23)C1 (stereo not given) | 733 | n | n | n | n
CCC1CCCCN1C(=O)CSc1nnc(CNC(=O)c2cc(OC)c(OC)c(OC)c2)o1 (stereo not given) | n | n | n | n | x
CN1C(=O)c2cccc3c(S(N)(=O)=O)ccc1c23 | n | n | n | n | x
Cc1cccc(NC(=O)CNC(=O)c2cccc(-n3cccc3)c2)c1C | n | n | x | n | x
COc1ccc(NC2CCCN(C(=O)CCc3scnc3C)C2)cc1 (stereo not given) | 439.3 | n | n | 99.3 | n
COc1ccccc1/C=N\N=C(\N)c1ccccn1 | n | n | n | n | x
Cc1cc(C)c(NC(=O)CNC(=O)c2cc([N+](=O)[O-])ccc2N2CCOCC2)c(C)c1 | 507 | n | x | n | n
CCc1noc(C)c1C(=O)N1CC(C)SC1=Nc1ccc(Cl)cc1 (stereo not given) | n | x | x | x | x
COC(=O)C1(c2ccccc2)NC(c2cccs2)C2C(=O)N(c3ccccc3)C(=O)C21 (stereo not given) | n | n | n | n | x
COc1ccccc1N1CCN(/N=C/c2ccc(C(=O)O)cc2)CC1 | n | n | n | n | x
COCCNC(=O)CN(Cc1ccccc1)S(=O)(=O)c1ccc2nc(C)sc2c1 | n | n | n | n | x
O=C(c1ccco1)N1CCN(CC(=O)N2c3ccccc3CCc3ccccc32)CC1 | 368 | n | n | n | n
S=C(Nc1ccc(Cl)cc1)N1CCN(Cc2ccccc2)CC1 | 590.1 | n | n | n | n
CN(Cc1nc2ccccc2n1C)C(=O)c1ccco1 | n | n | n | n | x
Cc1csc(CNc2ncnc3ccc(-c4ccccc4Cl)cc23)c1 | + | x | x | n | n
CC(C)OCCCNC(=O)C1CCC(=O)N1C(C)C (stereo not given) | n | n | n | n | x
SMILES | Mot1-301 SUMO | HIF activator | PfM18AAP inh | ALR H2O2 inh | Yeast Mot1 SUMO
Cc1ccc(OCCn2cnc3c(N)ncnc32)cc1 | n | n | n | x | x
CC[C@@H]1C/C=C\Cc2ccccc2[C@H](C(=O)C[C@@H](O)CC(C)=O)OC1=O | 497.3 | x | x | n | n
O=C(Nc1cccc(O)c1)C(Cc1ccccc1)N1C(=O)c2cccc3cccc(c23)C1=O (stereo not given) | 854.6 | n | n | n | n
CCCOc1ccc(OCCSc2nnc(N)s2)cc1 | n | n | n | n | x
Clc1nc2c(ccc3ccccc32)[nH]1 | n | n | n | x | x
CC1(C)c2[nH]c3ccccc3c2C[C@H]2C(=O)N(Cc3cccc(F)c3)C(=O)N21 | 447.9 | n | x | n | n
COc1ccc(C(=O)N(CCc2ccccc2)Cc2ccccc2)c(OC)n1 | 658 | n | n | n | n
CC(=O)c1ccc(NC(=O)C[n+]2cccc(C)c2)cc1 | n | n | n | n | x
Cc1ccccc1NC(=O)COC(=O)C1C2CC3OC(=O)C1C3C2 (stereo not given) | 474 | n | n | n | n
O=C1CCC(C(=O)OCC(=O)N2N=C3/C(=C/c4ccccc4)CCCC3C2c2ccccc2)N1 (stereo not given) | n | n | n | x | x
O=C(NCc1ccccn1)C1CC(c2ccc(Cl)c(Cl)c2)=NO1 (stereo not given) | + | n | n | n | n
COc1ccc(-c2c(C)nn3c(C)cc(C)nc23)cc1 | 519.3 | n | n | n | n
C#CCOCCOCCOCCNc1nc(N2CCN(C(=O)[C@H](CC(N)=O)n3cc([C@@H](N)C(C)C)nn3)CC2)nc(N2CCN(C(=O)[C@H](CC(N)=O)n3cc([C@@H](N)C(C)C)nn3)CC2)n1 | n | x | x | n | x

Source: PubChem BioAssay
